Molecules are shown by their SMILES.

As a reminder, the inhibition is the relative decrease from the control value, in per cent.

Experiment [1] addresses T1, Serine/threonine-protein kinase D2 (Homo sapiens) (UniProt Q9BZL6).
T1 sequence (whole entry): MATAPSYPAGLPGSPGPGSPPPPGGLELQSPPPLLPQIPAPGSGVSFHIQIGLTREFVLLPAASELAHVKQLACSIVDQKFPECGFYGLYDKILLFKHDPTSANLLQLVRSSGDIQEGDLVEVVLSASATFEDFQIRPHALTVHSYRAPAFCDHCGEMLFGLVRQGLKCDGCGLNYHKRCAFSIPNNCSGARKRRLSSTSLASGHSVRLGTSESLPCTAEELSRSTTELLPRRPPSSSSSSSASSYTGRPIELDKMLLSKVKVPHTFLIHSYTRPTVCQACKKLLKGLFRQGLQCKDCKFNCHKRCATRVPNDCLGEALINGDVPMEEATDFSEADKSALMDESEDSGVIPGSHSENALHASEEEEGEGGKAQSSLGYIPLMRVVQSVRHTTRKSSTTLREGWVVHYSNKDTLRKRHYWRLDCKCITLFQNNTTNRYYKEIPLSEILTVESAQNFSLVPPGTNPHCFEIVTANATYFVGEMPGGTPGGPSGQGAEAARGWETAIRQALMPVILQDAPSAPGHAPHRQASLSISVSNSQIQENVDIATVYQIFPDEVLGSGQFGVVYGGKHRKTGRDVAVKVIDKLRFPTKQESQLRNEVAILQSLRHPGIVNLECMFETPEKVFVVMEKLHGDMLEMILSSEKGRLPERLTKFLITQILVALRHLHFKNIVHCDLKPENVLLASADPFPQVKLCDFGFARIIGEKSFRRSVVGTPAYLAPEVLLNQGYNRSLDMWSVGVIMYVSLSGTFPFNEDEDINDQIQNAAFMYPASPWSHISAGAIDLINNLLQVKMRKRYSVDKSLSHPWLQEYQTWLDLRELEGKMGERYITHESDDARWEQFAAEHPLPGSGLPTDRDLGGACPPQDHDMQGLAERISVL
To be noted: at 1 µM.

Experiment [2] has as its target T2, Serine/threonine-protein kinase D3 (Homo sapiens) (UniProt O94806).
T2 sequence (whole entry): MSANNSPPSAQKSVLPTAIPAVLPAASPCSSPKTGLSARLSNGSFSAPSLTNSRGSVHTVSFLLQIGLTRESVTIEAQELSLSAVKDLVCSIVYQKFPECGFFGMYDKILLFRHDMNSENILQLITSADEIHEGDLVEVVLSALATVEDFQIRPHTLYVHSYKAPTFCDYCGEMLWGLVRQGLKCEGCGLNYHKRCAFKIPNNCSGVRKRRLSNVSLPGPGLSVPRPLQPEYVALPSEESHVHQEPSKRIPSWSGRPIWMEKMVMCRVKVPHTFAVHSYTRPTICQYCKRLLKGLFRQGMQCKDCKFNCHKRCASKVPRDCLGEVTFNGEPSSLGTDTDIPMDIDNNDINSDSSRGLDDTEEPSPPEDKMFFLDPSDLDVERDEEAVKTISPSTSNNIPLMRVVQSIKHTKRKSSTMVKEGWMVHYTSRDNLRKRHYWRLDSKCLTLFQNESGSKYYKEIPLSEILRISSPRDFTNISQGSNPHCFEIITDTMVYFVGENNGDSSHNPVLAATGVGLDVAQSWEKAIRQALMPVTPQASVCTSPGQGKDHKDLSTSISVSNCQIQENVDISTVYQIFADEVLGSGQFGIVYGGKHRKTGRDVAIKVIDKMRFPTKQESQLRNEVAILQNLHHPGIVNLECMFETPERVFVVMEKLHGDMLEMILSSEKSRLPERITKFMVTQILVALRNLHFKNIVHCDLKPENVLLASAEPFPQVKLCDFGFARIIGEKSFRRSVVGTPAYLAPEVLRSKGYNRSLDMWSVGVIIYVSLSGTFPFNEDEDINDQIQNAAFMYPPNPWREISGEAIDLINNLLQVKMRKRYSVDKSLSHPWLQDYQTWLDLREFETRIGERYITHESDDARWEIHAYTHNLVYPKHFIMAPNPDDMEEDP
The following applies: at 0.1 µM.

Experiment [3] deals with T2, Serine/threonine-protein kinase D3 (Homo sapiens). To be noted: at 1 µM.
Experiment [4] concerns the target T3, cGMP-dependent protein kinase 1 (Homo sapiens) (UniProt Q13976).
T3 sequence (whole entry): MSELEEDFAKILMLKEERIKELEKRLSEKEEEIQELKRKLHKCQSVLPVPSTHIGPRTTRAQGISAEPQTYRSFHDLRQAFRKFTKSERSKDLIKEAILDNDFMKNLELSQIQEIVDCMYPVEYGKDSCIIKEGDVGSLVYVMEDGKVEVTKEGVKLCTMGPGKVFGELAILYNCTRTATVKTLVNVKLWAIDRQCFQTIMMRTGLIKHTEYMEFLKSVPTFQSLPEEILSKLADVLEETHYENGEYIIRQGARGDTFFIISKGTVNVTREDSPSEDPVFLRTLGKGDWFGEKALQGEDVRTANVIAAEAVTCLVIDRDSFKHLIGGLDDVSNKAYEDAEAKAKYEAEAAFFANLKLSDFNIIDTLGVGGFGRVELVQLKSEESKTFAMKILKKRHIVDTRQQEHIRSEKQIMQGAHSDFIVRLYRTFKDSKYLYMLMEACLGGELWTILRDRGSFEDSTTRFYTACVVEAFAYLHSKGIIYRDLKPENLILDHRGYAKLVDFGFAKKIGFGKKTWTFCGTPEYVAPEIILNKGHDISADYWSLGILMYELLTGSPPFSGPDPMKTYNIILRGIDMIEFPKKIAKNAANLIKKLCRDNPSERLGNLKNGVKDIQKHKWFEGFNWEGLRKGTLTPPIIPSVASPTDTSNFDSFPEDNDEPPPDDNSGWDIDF
To be noted: at 0.1 µM.

For experiment [5], the target named is T3, cGMP-dependent protein kinase 1 (Homo sapiens). The following applies: at 1 µM.
Experiment [6] deals with T4, cGMP-dependent protein kinase 2 (Homo sapiens) (UniProt Q13237).
T4 sequence (whole entry): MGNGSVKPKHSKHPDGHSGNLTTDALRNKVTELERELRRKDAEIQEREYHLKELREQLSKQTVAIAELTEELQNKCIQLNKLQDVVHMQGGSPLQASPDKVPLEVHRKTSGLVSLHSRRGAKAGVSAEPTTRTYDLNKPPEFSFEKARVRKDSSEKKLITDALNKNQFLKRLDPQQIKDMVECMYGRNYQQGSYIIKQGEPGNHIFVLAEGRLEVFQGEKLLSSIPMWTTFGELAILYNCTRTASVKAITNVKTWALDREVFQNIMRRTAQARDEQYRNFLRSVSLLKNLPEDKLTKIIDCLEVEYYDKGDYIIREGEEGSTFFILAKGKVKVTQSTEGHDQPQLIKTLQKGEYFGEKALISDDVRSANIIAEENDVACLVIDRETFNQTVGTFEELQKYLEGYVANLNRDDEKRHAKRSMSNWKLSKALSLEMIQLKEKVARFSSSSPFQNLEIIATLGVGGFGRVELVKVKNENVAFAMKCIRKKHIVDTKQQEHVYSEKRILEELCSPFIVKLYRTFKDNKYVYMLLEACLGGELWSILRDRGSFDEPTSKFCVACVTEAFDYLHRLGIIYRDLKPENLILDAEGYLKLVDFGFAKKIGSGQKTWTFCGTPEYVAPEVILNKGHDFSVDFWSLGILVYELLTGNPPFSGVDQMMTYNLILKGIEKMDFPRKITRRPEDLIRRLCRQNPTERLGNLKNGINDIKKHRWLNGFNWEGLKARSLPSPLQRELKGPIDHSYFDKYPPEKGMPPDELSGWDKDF
To be noted: at 0.1 µM.

Experiment [7] concerns the target T4, cGMP-dependent protein kinase 2 (Homo sapiens). To be noted: at 1 µM.
In experiment [8] the target is T5, cAMP-dependent protein kinase catalytic subunit PRKX (Homo sapiens) (UniProt P51817).
T5 sequence (whole entry): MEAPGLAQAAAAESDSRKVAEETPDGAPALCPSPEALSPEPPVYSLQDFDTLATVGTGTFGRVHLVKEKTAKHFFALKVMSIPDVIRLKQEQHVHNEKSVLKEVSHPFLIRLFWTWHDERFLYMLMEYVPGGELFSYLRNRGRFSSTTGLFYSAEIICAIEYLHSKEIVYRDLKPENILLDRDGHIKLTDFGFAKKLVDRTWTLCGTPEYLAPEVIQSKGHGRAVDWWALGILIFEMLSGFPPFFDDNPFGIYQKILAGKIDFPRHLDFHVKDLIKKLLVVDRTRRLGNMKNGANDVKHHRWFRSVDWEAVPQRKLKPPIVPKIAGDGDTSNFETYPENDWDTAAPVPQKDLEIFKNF
The following applies: at 0.1 µM.

The target in experiment [9] is T5, cAMP-dependent protein kinase catalytic subunit PRKX (Homo sapiens). The following applies: at 1 µM.
Experiment [10] deals with Rho-associated protein kinase 1 (Homo sapiens) (UniProt Q13464). The following applies: at 0.1 µM.
Experiment [11] has the same target. To be noted: at 1 µM.
In experiment [12] the target is Rho-associated protein kinase 2 (Homo sapiens) (UniProt O75116). The following applies: at 0.1 µM.
Experiment [13] has the same target. To be noted: at 1 µM.
In experiment [14] the target is Ribosomal protein S6 kinase alpha-1 (Homo sapiens) (UniProt Q15418). The following applies: at 0.1 µM.
The target is the same in experiment [15]. To be noted: at 1 µM.
For experiment [16], the target named is Ribosomal protein S6 kinase alpha-3 (Homo sapiens) (UniProt P51812). To be noted: at 0.1 µM.
The target is the same in experiment [17]. The following applies: at 1 µM.
Experiment [18] has as its target Ribosomal protein S6 kinase alpha-2 (Homo sapiens) (UniProt Q15349). The following applies: at 0.1 µM.
Experiment [19] has the same target. To be noted: at 1 µM.
Experiment [20] has as its target Ribosomal protein S6 kinase alpha-6 (Homo sapiens) (UniProt Q9UK32). The following applies: at 0.1 µM.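 Also: reported value is the mean inhibition of RSK4, from the GSK PKIS kinase inhibitor screen.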

Sequence of Rho-associated protein kinase 1 (Homo sapiens) (Q13464 2-1354 limits assumed): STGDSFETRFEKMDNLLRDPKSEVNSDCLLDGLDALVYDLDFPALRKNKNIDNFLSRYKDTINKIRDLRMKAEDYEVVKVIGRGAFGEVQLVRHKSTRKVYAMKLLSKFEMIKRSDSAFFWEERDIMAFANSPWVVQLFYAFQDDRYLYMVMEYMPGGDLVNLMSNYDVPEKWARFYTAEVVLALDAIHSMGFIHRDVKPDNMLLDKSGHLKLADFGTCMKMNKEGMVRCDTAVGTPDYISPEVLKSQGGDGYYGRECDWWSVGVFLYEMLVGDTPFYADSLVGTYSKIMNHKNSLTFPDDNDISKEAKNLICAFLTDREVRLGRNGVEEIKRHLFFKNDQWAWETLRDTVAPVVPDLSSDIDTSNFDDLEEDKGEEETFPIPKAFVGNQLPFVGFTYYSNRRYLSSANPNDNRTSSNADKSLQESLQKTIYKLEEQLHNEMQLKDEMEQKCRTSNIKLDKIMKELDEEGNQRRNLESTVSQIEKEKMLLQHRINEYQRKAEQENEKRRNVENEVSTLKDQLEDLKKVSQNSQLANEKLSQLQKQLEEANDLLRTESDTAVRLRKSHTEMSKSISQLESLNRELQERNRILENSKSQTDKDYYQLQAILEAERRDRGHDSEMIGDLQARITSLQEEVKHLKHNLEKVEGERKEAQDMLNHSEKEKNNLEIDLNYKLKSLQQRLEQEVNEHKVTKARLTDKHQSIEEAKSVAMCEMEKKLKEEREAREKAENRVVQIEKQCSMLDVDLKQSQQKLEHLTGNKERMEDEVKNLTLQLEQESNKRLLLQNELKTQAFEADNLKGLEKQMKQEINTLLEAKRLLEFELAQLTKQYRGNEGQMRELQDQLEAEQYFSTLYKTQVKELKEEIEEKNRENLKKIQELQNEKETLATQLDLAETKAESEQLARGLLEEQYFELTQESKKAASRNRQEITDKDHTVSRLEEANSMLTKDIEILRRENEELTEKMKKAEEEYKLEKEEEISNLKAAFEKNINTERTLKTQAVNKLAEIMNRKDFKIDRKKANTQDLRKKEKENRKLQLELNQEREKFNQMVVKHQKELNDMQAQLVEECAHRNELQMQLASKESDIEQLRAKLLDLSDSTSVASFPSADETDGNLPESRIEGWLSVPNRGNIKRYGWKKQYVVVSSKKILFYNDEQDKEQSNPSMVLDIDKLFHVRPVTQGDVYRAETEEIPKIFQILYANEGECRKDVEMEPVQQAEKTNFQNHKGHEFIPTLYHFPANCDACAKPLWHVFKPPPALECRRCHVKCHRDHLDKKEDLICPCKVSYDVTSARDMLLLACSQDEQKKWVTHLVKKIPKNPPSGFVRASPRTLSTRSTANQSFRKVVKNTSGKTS
Sequence of Ribosomal protein S6 kinase alpha-1 (Homo sapiens) (Q15418 whole entry): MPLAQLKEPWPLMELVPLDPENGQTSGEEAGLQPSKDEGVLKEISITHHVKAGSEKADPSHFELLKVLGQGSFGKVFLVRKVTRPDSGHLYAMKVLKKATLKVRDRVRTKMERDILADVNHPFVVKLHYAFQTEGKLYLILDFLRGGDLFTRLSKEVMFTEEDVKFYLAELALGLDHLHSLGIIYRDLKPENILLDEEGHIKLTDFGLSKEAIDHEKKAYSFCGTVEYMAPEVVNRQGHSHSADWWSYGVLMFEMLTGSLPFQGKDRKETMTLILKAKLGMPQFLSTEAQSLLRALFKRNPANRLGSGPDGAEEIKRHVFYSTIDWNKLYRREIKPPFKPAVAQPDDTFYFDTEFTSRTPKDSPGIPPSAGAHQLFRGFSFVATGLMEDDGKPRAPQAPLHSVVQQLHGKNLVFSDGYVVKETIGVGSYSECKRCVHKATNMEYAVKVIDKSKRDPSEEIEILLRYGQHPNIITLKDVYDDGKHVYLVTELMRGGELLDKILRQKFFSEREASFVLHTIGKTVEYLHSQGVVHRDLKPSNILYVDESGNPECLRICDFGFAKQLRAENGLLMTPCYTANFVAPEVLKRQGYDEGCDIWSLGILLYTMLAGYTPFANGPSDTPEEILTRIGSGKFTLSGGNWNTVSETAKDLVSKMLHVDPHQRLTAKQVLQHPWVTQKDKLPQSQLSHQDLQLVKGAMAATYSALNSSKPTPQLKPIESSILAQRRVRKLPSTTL
Sequence of Ribosomal protein S6 kinase alpha-6 (Homo sapiens) (Q9UK32 whole entry): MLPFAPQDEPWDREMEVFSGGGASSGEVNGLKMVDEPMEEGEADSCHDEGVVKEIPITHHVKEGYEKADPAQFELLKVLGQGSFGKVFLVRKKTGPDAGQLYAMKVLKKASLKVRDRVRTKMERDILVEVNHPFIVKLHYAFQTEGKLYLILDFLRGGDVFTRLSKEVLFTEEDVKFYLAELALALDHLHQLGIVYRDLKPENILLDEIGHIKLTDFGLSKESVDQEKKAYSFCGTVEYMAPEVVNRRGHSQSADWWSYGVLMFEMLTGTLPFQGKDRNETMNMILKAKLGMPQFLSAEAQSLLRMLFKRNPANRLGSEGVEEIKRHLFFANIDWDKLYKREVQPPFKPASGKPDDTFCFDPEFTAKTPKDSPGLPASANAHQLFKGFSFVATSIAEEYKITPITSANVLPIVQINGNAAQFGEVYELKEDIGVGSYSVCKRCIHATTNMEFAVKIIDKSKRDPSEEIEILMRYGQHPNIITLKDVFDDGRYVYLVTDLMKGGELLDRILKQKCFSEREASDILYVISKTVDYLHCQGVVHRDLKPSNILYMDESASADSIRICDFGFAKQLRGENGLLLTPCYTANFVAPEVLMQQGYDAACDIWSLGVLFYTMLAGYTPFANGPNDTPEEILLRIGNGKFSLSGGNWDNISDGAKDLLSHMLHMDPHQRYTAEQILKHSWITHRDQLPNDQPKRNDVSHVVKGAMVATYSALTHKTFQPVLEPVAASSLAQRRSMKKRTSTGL
Sequence of Ribosomal protein S6 kinase alpha-3 (Homo sapiens) (P51812 whole entry): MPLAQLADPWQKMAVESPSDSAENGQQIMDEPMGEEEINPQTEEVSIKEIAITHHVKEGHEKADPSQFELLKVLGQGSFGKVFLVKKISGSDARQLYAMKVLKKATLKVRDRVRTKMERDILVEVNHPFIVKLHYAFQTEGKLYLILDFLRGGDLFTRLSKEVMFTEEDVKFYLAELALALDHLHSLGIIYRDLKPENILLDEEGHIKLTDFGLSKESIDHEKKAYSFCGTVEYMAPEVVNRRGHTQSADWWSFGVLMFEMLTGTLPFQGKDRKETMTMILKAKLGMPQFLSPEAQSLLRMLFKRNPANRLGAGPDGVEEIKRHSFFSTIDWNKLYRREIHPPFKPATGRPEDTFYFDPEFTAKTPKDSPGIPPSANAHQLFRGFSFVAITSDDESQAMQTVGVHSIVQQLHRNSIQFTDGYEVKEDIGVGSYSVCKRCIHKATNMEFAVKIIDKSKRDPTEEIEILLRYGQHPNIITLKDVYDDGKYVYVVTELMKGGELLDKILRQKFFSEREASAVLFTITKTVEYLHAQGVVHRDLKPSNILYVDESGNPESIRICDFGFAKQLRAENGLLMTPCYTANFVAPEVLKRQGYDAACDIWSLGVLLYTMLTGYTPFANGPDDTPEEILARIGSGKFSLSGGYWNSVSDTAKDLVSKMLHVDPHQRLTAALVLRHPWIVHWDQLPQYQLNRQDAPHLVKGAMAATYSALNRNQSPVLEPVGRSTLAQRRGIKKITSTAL
Sequence of Rho-associated protein kinase 2 (Homo sapiens) (O75116 whole entry, looked up): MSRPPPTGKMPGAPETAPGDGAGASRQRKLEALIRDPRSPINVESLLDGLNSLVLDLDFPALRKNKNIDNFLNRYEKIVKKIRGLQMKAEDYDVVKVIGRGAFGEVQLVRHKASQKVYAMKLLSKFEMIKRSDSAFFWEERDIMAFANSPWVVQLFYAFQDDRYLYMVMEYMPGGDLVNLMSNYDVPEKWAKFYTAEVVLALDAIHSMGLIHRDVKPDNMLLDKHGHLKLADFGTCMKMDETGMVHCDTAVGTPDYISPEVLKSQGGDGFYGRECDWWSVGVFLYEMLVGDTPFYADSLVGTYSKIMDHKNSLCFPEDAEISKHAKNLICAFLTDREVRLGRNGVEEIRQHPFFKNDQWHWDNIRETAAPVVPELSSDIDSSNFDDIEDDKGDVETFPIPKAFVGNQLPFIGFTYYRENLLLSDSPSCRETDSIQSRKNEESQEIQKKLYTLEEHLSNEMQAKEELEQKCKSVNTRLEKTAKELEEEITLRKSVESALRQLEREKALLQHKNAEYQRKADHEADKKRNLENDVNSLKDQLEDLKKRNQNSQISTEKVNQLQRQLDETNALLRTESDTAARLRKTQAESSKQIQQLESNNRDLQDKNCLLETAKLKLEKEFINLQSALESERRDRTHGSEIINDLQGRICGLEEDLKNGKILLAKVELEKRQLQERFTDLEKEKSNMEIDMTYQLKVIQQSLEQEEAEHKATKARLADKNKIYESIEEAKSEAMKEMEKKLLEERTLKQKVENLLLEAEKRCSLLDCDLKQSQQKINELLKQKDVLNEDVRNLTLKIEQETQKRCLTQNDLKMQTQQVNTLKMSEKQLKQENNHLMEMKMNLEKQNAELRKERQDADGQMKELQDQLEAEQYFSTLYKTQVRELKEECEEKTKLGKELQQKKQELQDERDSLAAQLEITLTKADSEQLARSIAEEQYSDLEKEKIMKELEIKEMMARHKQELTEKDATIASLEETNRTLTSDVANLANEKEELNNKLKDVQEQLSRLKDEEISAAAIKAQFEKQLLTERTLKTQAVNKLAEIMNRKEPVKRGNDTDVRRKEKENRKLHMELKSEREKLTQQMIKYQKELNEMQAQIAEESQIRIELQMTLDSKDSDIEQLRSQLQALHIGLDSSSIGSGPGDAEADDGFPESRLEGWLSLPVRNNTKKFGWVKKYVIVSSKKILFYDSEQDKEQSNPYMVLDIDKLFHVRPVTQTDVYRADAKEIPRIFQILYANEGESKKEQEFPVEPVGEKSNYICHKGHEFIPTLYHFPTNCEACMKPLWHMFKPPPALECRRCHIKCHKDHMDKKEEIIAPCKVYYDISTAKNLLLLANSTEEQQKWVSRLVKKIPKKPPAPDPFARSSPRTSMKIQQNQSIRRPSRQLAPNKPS

Regarding `CCS(=O)(=O)c1ccc(OC)c(Nc2ncc(-c3cccc(C(C)=O)c3)o2)c1`, the inhibition in [1] was 1%; in experiment [2], 2.85%; in [3] it was 1.31%; in [4], 1.67%; in [5], 2.08%; in experiment [6] it was -0.65%. The inhibition in experiment [7] was 2.63%; in [8], 1.59%; in experiment [9] it was 3.12%; in experiment [10], 0.01%; in [11], 2.14%; in [12], 1.98%. For the same compound, the inhibition in [13] was 6.73%; in experiment [14], 2.43%; in experiment [15] it was 5.75%; in experiment [16], 1.27%; in experiment [17], 3.54%; in experiment [18], 0.6%. Besides, the inhibition in experiment [19] was 3.67%; in experiment [20] it was 1%.

As for `COc1cccc(Nc2nccc(-c3cnn4ncccc34)n2)c1`, the inhibition amounted to 37.4% in experiment [1]; 4.36% in experiment [2]; 41.4% in experiment [3]; 5.54% in experiment [4]; 37.6% in experiment [5]; 1.94% in experiment [6]. For the same compound, the inhibition is 14.5% in [7]; -0.56% in experiment [8]; -0.01% in [9]; -0.95% in experiment [10]; 6.3% in [11]; 2.21% in experiment [12]. The inhibition was 15.4% in experiment [13]; 0.64% in experiment [14]; 4.33% in experiment [15]; -0.39% in experiment [16]; 2.48% in experiment [17]; -0.61% in [18]. Moreover, the inhibition in experiment [19] was 2.4%; in experiment [20], -1.37%.

For the compound `COc1cc2c(cc1Nc1nc(Nc3cccc(F)c3C(N)=O)c3cc[nH]c3n1)N(C(=O)CN1CCN(C(C)C)CC1)CC2`, the inhibition in [1] is 8.82%; in experiment [2] it was 3.64%; in [3], 8.43%; in experiment [4], 4.61%; in experiment [5], 10.1%; in [6], 3.86%. Also, the inhibition amounted to 5.6% in [7]; 2.44% in experiment [8]; 2.36% in experiment [9]; 0.72% in experiment [10]; 0.34% in experiment [11]; 0.62% in [12]. Moreover, the inhibition in experiment [13] is 2.82%; in experiment [14], 4.37%; in experiment [15], 20.1%; in [16], 2.2%; in experiment [17], 10.3%; in [18] it was 1.68%. Also, the inhibition in experiment [19] stood at 2.89%; in experiment [20], 3.57%.

Source of the values: ChEMBL document CHEMBL1961873, “Compounds: GSK PKIS; Assays: Nanosyn kinase panel” (2012).
